Experimental data reported in PubChem BioAssay AID1159580 (chemical genetic matrix, 2015).
The campaign covered roughly 5,500 compounds. About 2,000 (36%) were called active. Roughly 18% stayed inconclusive and do not appear here. Cut-off read from the data, not from the text of the source: active = normalized growth mostly below about 0.91 (no sharp cut-off); inconclusive = no clear call, values can overlap the other calls; inactive = mostly above about 0.92. This is one part of the list.

Test: chemical genetic growth profiling, strain panel (AID 1159580);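 note: tested at 20 µM; growth read once vehicle control cultures reached saturation at 30 °C; 1 = growth at the plate median or of vehicle wells; lower values mean less growth of the strain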
Conditions: S. cerevisiae deletion strains, growth OD
[1] = locus YAL040C, strain CLN3, active compounds read low
[2] = locus YCL061C, strain MRC1 (second series), active compounds read low
[3] = locus YDR150W, strain NUM1, active compounds read low
[4] = locus YDR363W, strain ESC2, active compounds read low
[5] = locus YER002W, strain NOP16, active compounds read low
[6] = locus YGR078C, strain PAC10, active compounds read low
[7] = locus YMR263W, strain SAP30, active compounds read low
[8] = locus YNL128W, strain TEP1, active compounds read low
[9] = locus YNL175C, strain NOP13, active compounds read low
[10] = locus YNL197C, strain WHI3, active compounds read low
[11] = locus YNL224C, strain SQS1, active compounds read low
[12] = locus YOR083W, strain WHI5 (second series), active compounds read low
[13] = locus YPL241C, strain CIN2, active compounds read low

Measured: normalized growth

COc1cc2nc(N3CCN(C(=O)OCc4ccccc4)C(C(=O)NC(C)(C)C)C3)nc(N)c2cc1OC (stereo not drawn)
active: [5] 1.14 [resistant]
inactive: [1] 0.999 | [2] 0.984 | [3] 0.997 | [4] 0.967 | [6] 1.01 | [7] 0.993 | locus YMR307W, strain GAS1, active compounds read low 0.989 | [8] 1.08 | [9] 1.02 | [10] 1.03 | [11] 1.03 | locus YNL322C, strain KRE1, active compounds read low 0.985 | [12] 1.07 | [13] 0.991

COc1cc2nc(N3CCN(C(=O)C4COc5ccccc5O4)CC3)nc(N)c2cc1OC (stereo not drawn)
inactive: [1] 0.982 | [2] 0.985 | [4] 1.07 | [5] 1.01 | [6] 0.986 | locus YHR030C, strain SLT2, active compounds read low 1.03 | locus YHR079C, strain IRE1, active compounds read low 0.981 | locus YJL095W, strain BCK1, active compounds read low 0.983 | locus YJR066W, strain TOR1, active compounds read low 0.968 | locus YLR113W, strain HOG1, active compounds read low 0.999 | [7] 1.01 | [8] 1.01 | [9] 0.99 | locus YNL183C, strain NPR1, active compounds read low 0.939 | [10] 0.947 | [11] 1.01 | [12] 0.988 | locus YOR231W, strain MKK1, active compounds read low 0.983 | locus YPL256C, strain CLN2, active compounds read low 0.988

COc1cc2nc(N3CC=[N+](C(=O)c4ccco4)CC3)nc(N)c2cc1OC
inactive: [1] 1.02 | [2] 1 | [3] 1 | [4] 1.01 | [5] 1.01 | [6] 1.01 | locus YGR229C, strain SMI1, active compounds read low 1.01 | [8] 1 | locus YNL153C, strain GIM3, active compounds read low 0.978 | [9] 0.998 | [10] 1.01 | [11] 1.06 | [12] 1.01 | [13] 1
